# Hit rate of the full screen: of about 13,000 compounds, about 3,200 (25%) showed an effect of 50% or more. This is one part of the list.
# System: P. falciparum stage V gametocytes
# Set-up: BacTiter-Glo ATP luminescence viability of purified stage V gametocytes in 384-well plates, per cent inhibition versus DMSO
# Details: 48 h, 5 µM; inhibitor
row,Compound,% Inhibition [%]
1,CC(=NNC(=S)NCc1ccco1)c1ccccn1 [TCMDC-137906],99.6
2,COc1ccccc1N1CCN(Cc2c(NC(C)=O)sc(C)c2C)CC1 [TCMDC-124501],-13.75
3,O=c1cc(NCCCNCc2cccc(OC(F)(F)C(F)F)c2)[nH]c2ccccc12 [TCMDC-139419],-24.87
4,Cc1cccc(-c2cc3cc(Nc4ccnc5cc(-c6nccs6)ccc45)ccc3[nH]2)c1 [TCMDC-138348],-37.38
5,O=C(N[C@H]1CCN(Cc2ccc(OCCCN3CCCCC3)cc2)C1)c1ccc2ccccc2c1 [TCMDC-141775],63.18
6,FC(F)(F)c1ccc2nc(-c3cccc(-c4cccc(CNCCN5CCNCC5)c4)c3)[nH]c2c1 [TCMDC-132871],79.56
7,CCNC(=O)Nc1ccc(-c2cccc(-c3nc4c(C)cccc4[nH]3)c2)cc1 [TCMDC-133171],-9.855
8,Cc1cc(N)c2cc(NC(=O)/C=C/c3ccc([N+](=O)[O-])cc3)ccc2n1 [TCMDC-139335],102.5
9,O=C(c1ccccc1)N1COCC(CCN2CCC(N3CCCC3)CC2)(c2ccc(Cl)c(Cl)c2)C1 (stereo not drawn) [TCMDC-141760],43.61
10,CCCNC(=O)Nc1ccc(N(C)c2ccnc(NC3CC3)n2)cc1 [TCMDC-138764],12.51
11,COc1ccc(-c2nc3c(N)nc(N)nc3nc2C(C)C)cc1 [TCMDC-132109],-10.94
12,CC(CN1CCN(C)CC1)C(=O)Nc1ccc(-c2ccc(-c3nc4ccccc4[nH]3)s2)cc1 (stereo not shown) [TCMDC-137140],86.65
13,COc1ccc2ccccc2c1CCCCN1CCN(CC(c2ccc(F)cc2)N2CCN(C(C)C)CC2)CC1 (stereo not drawn) [TCMDC-134847],46.9
14,O=C(O)C(F)(F)F.c1cc(CNCCc2ccncc2)cc(-c2ccc(-c3nc4ccccc4[nH]3)cc2)c1 [TCMDC-132856],-34.48
15,CSc1ccc2nccc(Nc3ccc(Oc4ccccc4)cc3)c2c1 [TCMDC-138375],-18.84
16,O=C(N[C@@H](Cc1ccccc1)C(=O)NCCN1CCCCC1)c1ccc(O)c(-c2cccc(C(F)(F)F)c2)c1 [TCMDC-140816],36.65
17,Cc1[nH]nc2ccc(-c3cc(OC[C@@H](N)Cc4ccccc4)cnc3-c3ccc(OCc4cccc(F)c4)cc3)cc12 [TCMDC-136225],97.54
18,COc1ccc(Cn2ncc3c4c(N)nc(N)nc4ccc32)cc1OC [TCMDC-131934],49.54
19,COc1ccc(C2C(C(=O)Nc3cc(OC)c(OC)c(OC)c3)c3cc(OC)c(OC)cc3C(=O)N2C)cc1 (stereo not shown) [TCMDC-125141],92.28
20,CCNc1cc(C(=O)N[C@@H](Cc2ccccc2)[C@H](O)CNC2CCCCC2)cc(N2CCCCS2(=O)=O)c1 [TCMDC-134676],26.1
21,CCc1ccc(S(=O)(=O)Nc2ccc(CCN(C)C3CCN(C)CC3)cc2)cc1 [TCMDC-134082],40.08
22,COc1ccc(C2C(C(=O)Nc3ccc(C)cc3Br)c3ccccc3C(=O)N2C)cc1 (stereo not drawn) [TCMDC-123597],-11.57
23,O=C(Nc1ccc(Cl)c(Cl)c1)N1CCC(NCc2cccc([N+](=O)[O-])c2)CC1 [TCMDC-141277],22.25
24,NCc1ccc(Nc2nccc(Nc3ccc(-c4ccccc4)cc3)n2)cc1 [TCMDC-136004],25.82

row,Compound,% Inhibition [%]
1,O=C(N[C@@H](CC1CCCCC1)C(=O)NC1CC1)c1ccc(O)c(-c2cccc(C(F)(F)F)c2)c1 [TCMDC-140807],9.846
2,NC1CCN(CCc2ccc(NS(=O)(=O)c3cccc4ccccc34)cc2)CC1 [TCMDC-134084],55.68
3,COc1ccc(CN2CCC(CNC(C)c3cccc4ccccc34)CC2)cc1 (stereo not shown) [TCMDC-141341],-19.33
4,Cc1ccc(Oc2cnn(C)c(=O)c2Nc2cccc(C(=O)NCCc3ccccn3)c2)c(C)c1 [TCMDC-124786],34.52
5,CS(=O)(=O)N(c1ccccc1)c1cc(C(=O)N[C@@H](Cc2ccccc2)[C@H](O)CNC2CCCCC2)cc(N2CCCC2=O)c1 [TCMDC-138850],25.67
6,CS(=O)(=O)c1ccc(-c2cnc(N)c(-c3cccc(O)c3)c2)cc1 [TCMDC-133347],65.54
7,COc1ccc2ncc(F)c(CCN3CC(O)C(CNCc4ccc5oc(=O)ccc5c4)C3)c2n1 (stereo not drawn) [TCMDC-136499],11.09
8,COc1ccccc1CCNc1nc(C)cc(N[C@@H](Cc2ccccc2)C(=O)NCCOc2ccccc2)n1 [TCMDC-134862],100.5
9,Cc1ccc(S(=O)(=O)Nc2ccc(Nc3nccc(Nc4cccc5[nH]ncc45)n3)cc2)cc1 [TCMDC-136297],-19.92
10,CC(=O)Nc1ccc(C(=O)Nc2ccc(-c3cccc(-c4nc5ccccc5[nH]4)c3)cc2)cn1 [TCMDC-136819],-15.84
11,COc1ccc(-c2csc3nc(C)nc(Cl)c23)cc1OC [TCMDC-125523],-37.7
12,Cc1ccnc(NC(c2cccc(Cl)c2Cl)c2ccc3cccnc3c2O)c1 (stereo not shown) [TCMDC-123997],94.28
13,CCc1cn2c3c(cc(C(=O)N[C@@H](Cc4ccccc4)[C@H](O)CNC4CC4)cc13)N(CC)S(=O)(=O)CC2 [TCMDC-135553],73.35
14,CCCCCCNC(=O)C1Cc2c([nH]c3ccc(C)cc23)C2(CCN(Cc3ccccc3)CC2)N1 (stereo not shown) [TCMDC-141091],29.77
15,N#Cc1ccc(C=CC(=O)NC2CCC(CCN3CCc4ccc(-c5cnccn5)cc4CC3)CC2)cc1 (stereo not shown) [TCMDC-140327],-34.09
16,COc1ccc2nccc([C@H](O)CN3CCC(NCc4nc5c(F)cccc5[nH]4)CC3)c2c1 [TCMDC-141062],-21.41
17,COCCSc1nc2scc(C)c2c(=O)n1Cc1cccc(OC)c1 [TCMDC-134420],25.73
18,N#CCCn1nc(-c2ccc(Cl)cc2)c2c(c1=O)CCCC2 [TCMDC-123668],-3.378
19,CCCNc1nc(NCc2c(C)cccc2C)nc(NC(C)(C)C)n1 [TCMDC-133383],61.71
20,CCC[C@@H]([C@@H](CC(C)C)C(=O)N[C@@H](CCCN=C(N)NS(C)(=O)=O)C(=O)Nc1nccs1)N(O)C=O [TCMDC-138171],-40.24
21,COc1ccc(/N=[N+](\[O-])c2ccccc2/[N+]([O-])=N/c2ccc(OC)cc2)cc1 [TCMDC-131243],-4.101
22,O=C(c1ccco1)N1CCN(c2nc(-c3ccc(Cl)cc3)nc3ccccc23)CC1 [TCMDC-124753],14.1
23,Cc1cc(C(=O)Nc2ccc(-c3ccccc3)cc2)no1 [TCMDC-124865],48.28
24,c1ccc(-c2[nH]c3ccccc3c2CN2CCC(N3CCCCC3)CC2)nc1 [TCMDC-141636],54.53

row,Compound,% Inhibition [%]
1,Cc1cc(NCCCOc2ccc(Cl)cc2)nc(NCc2ccccc2)n1 [TCMDC-137548],-22.71
2,COc1ccc(C2CCN(CCN3CCC(NC(=O)c4ccc(-c5cccc(C(F)(F)F)c5C(F)(F)F)cc4)CC3)CC2)c(OC)c1 [TCMDC-135427],-31.75
3,CC(C)=CCN1CCC(C(=O)Nc2ccc(-c3nc4ccccc4[nH]3)cc2)CC1 [TCMDC-124613],-52.31
4,Cc1cc(-c2nc3ccc(CN4CCN(C)CC4)cc3[nH]2)nn1Cc1cc(Cl)ccc1OCc1ccccc1 [TCMDC-136883],19.79
5,CN(C(=O)c1cc2c(-c3cncnc3)cccc2[nH]1)c1ccccc1 [TCMDC-134637],36.22
6,OC(CNc1ccnc(Nc2ccccc2)n1)c1ccc(C(F)(F)F)cc1 (stereo not shown) [TCMDC-136598],-1.002
7,CCOc1cc(Cc2cnc(N)nc2N)cc(Br)c1OC [TCMDC-137721],-8.107
8,O=C(Nc1cccc(-c2cc(-c3c(Cl)cccc3Cl)no2)c1)c1cncc(-c2cccs2)c1 [TCMDC-136736],-10.57
9,CCn1cc(-c2nc(-c3cc(OC)cc(OC)c3)no2)c(=O)c2ccccc21 [TCMDC-125155],51.09
10,CN(C)CCN(C)Cc1ccc(-c2ccc(NC(=O)c3cccc(Cl)c3)cc2)cc1 [TCMDC-132593],39.43
11,CC(C)(CNC(=O)C1CCN(CCOc2ccc(Cl)cc2)CC1)c1nc(-c2ccc(Cl)c(O)c2)c(-c2ccncc2)[nH]1 [TCMDC-141124],-30.29
12,CC(C)(C)c1ccccc1OC(=O)c1ccccc1 [TCMDC-123936],-15.9
13,O=C(Nc1cn(-c2ccc(OCc3cccc(F)c3)c(Cl)c2)c2ncncc12)c1ccncc1 [TCMDC-135377],-11.19
14,NS(=O)(=O)CCc1cccc(Nc2nccc(-c3c(-c4cccc(NC(=O)c5c(F)cccc5F)c4)nn4ccccc34)n2)c1 [TCMDC-135791],-73.1
15,Nc1nc2c(c(=O)[nH]1)CN(S(=O)(=O)c1ccc(C(=O)N[C@@H](CCC(=O)O)C(=O)O)cc1)CC2 [TCMDC-137681],-6.076
16,O=C(C=Cc1ccc(Cl)c(Cl)c1)NCCCCCN1CCC(CCCNS(=O)(=O)c2cccc(C(F)(F)F)c2)CC1 [TCMDC-139591],107.6
17,CCOc1cc(C(=O)N[C@@H](Cc2ccccc2)[C@H](O)CNCc2cc(OC)cc(OC)c2)cc(N2CCCCS2(=O)=O)c1 [TCMDC-134524],22.64
18,CC(CC(=O)NCC1(c2ccc(F)cc2Cl)CCOCC1)C(=O)c1ccc(Cl)cc1 (stereo not shown) [TCMDC-134256],68.04
19,COc1ccc(-c2ccc(NC(=O)c3cccc(Cl)c3)cc2)cc1CN(C)CCO [TCMDC-132527],86.37
20,O=C(CN1C(=O)CC1S(=O)(=O)Cc1ccco1)NCCCCCCc1ccc(F)cc1 (stereo not shown) [TCMDC-139032],21.56
21,Cc1cccc2[nH]c(-c3ccc(-c4ccc(CN5CCN(CCO)CC5)cc4)cc3)nc12 [TCMDC-133033],4.83
22,CCOc1cc(C)ccc1N(C1CCN(CCCCNC(=O)c2ccc(-c3ccc(C(F)(F)F)cc3)cc2)CC1)S(=O)(=O)c1ccccc1 [TCMDC-138637],32.99
